Structures are written as SMILES. About 79,000 compounds went through this panel and 15% of them were active in at least one assay; those are over-represented in the sample as a whole. Values without a mark were called inactive. The source made the active and inactive calls. Rule as the data show it: active = growth inhibition above about 70%; inactive = the rest.

This test in a line: NCI Yeast Anticancer Drug Screen. Data for the bub3 strain (AID 167). Particulars: S. cerevisiae bub3 mutant strain, at 50.0 µM, stronger effect = higher value. The protocol:
Growth inhibition of yeast strains with defined genetic alterations is measured as a screen for potential anti-cancer activity. Selected strains with alterations in DNA damage repair or cell cycle control were exposed to compounds and growth inhibition was measured relative to vehicle treated controls. The strain used in this assay is bub3
Take `NS(=O)(=O)c1ccc(C(=O)O)s1`: the growth inhibition was 11.6%.

With `CCC(C)(C)c1ccc(OCCCCNC(=O)c2ccc3ccccc3c2O)c(C(C)(C)CC)c1`, the growth inhibition was -18.2%.

For the compound `COc1cc(CN2CCN(CCO)CC2)c(O)c(CN2CCN(CCO)CC2)c1`, the growth inhibition is -5.45%.

With `C(=N\N=C\c1ccccc1)/c1ccccc1`, the growth inhibition was -1.15%.

Regarding `O=C(NCc1ccc2ccc3cccnc3c2n1)c1ccc[n+](Cc2ccccc2)c1`, the growth inhibition is 10.1%.

Turning to `CCC(SC)C(=O)c1ccccc1` (stereo not given), the growth inhibition is -33.8%.

Take `Cn1nnc(/C(N)=N/N=C/c2ccccc2)n1`: the growth inhibition is -12.6%.

On to `COC(=O)c1c(C)oc(C)c1-c1ccc(OCc2ccccc2)c(OC)c1`, for which the growth inhibition was 1.25%.

Regarding `O=C(CNC(=O)c1ccccc1)NCS(=O)(=O)O`, the growth inhibition is 19.2%.

Turning to `CC(=O)CC(C)(C)NNC(N)=S`, the growth inhibition was -4.2%.

Turning to `C=CC1(c2ccc3ccccc3c2)OCC(CC)(CC)CO1`, the growth inhibition was 7.75%.

`CC(C)=CCC/C(C)=C/CNc1ncnc2c1ncn2C1OC(CO)C(O)C1O` (stereo not given): the growth inhibition was 12.9%.

In the case of `CC(C(=O)O)C(C)C(=O)O` (stereo not given), the growth inhibition is 5.1%.

Consider `CC1CCC2OC23C(=O)C2OC2C(C(C)(C)O)C13C` (stereo not given), for which the growth inhibition was 5.65%.

As for `CC1=CC2N(C=C1)C(c1cccc([N+](=O)[O-])c1)=NON2c1cc(C)ccn1` (stereo not given), the growth inhibition is -1%.

As for `CC(=O)/C(=C\c1ccccc1)C(=O)CCN(C)C`, the growth inhibition is 7%.

With `Cc1cc2c(c(C)c1O)C(C)(C)CN2C(=O)C(C)(C)C`, the growth inhibition was 2.1%.

Consider `Cc1cc(N=[N+]=[N-])c2ccc(Cl)cc2n1`, for which the growth inhibition was 8.55%.

Take `CC(=O)OCC(=O)[C@H]1CC[C@@H]2[C@]1(C)CC=C1[C@]23C=C[C@]2(C[C@@H](OC(C)=O)CC[C@]12C)C1C(=O)OC(=O)C13` (stereo not given in full): the growth inhibition is 4.65%.

For the compound `COc1ccc(C(=O)OCc2ccccc2CN2CCCCC2)cc1`, the growth inhibition was -14.2%.

Take `O=S(=O)(c1ccc(N=Cc2cccs2)cc1)c1ccc(N=Cc2cccs2)cc1`: the growth inhibition is 5.35%.

For `COc1cc(C)c(/C=C/C(=O)N2C(=O)OC[C@@H]2c2ccccc2)c(C)c1`, the growth inhibition was 19.1%.

Consider `CCCCCCCCCCCCCCCCCC(=O)N/N=C\c1ccc(O)c(OC)c1`, for which the growth inhibition was -2.55%.

Consider `O=Cc1ccccc1[N+](=O)[O-]`, for which the growth inhibition was 6.75%.

As for `O=C1OC(c2ccccc2)=N/C1=C\c1cccc2ccccc12`, the growth inhibition is -16.4%.

As to `COc1ccc2c(c1)C[N+](C)(C)[B-]O2`, the growth inhibition was 2.1%.

Consider `NC(=O)n1ccc(CC(O)(C(F)(F)F)C(F)(F)F)n1`, for which the growth inhibition is 2.35%.

As for `COc1ccccc1NC(=S)N1CCC(CCCC2CCN(C(=S)Nc3ccccc3OC)CC2)CC1`, the growth inhibition was -20.9%.

For the compound `CCN(CC)C(=O)Nc1cccc(O)c1`, the growth inhibition was -0.25%.

Regarding `Cc1ccnc2c1NC(=O)c1cccnc1N2C1CC1`, the growth inhibition was 6%.

In the case of `CC12CCCCC1C1=C(CCCC1)CC2` (stereo not given), the growth inhibition was 6.7%.

Consider `CC(C)=CCCC(C)(OC1OC(COC2OCC(O)C(O)C2O)C(O)C(O)C1O)C1CCC2(C)C1C(O)CC1C3(C)CCC(OC4OC(CO)C(O)C(O)C4OC4OC(CO)C(O)C(O)C4O)C(C)(C)C3CCC12C` (stereo not given), for which the growth inhibition is 4.55%.

Consider `O=C(O)CC(CSCP(=O)(O)O)C(=O)O` (stereo not given), for which the growth inhibition was 1.45%.

On to `CCCCCCCCCCCCCCCCSc1ccc(S(=O)(=O)N(C)C)cc1N`, for which the growth inhibition is 0.75%.

On to `O=C(c1ccccc1)c1ccc2[nH]ccc(=O)c2c1`, for which the growth inhibition is -7.85%.

Turning to `COc1ccc2c(c1)[n+]([O-])c(/C(C)=N/NC(=O)c1ccccc1O)c(C)[n+]2[O-]`, the growth inhibition was -3.35%.

`O=C(CCc1cc(O)cc(O)c1)NCCc1cc(OCc2ccccc2)cc(OCc2ccccc2)c1`: the growth inhibition is 27.1%.

On to `COC(=O)C1=C(C(=O)OC)C2(CCCCCC2=O)OC1=O` (stereo not given), for which the growth inhibition was 3.85%.

For the compound `O=S(=O)(Nc1cccc(Cl)c1)c1ccc(Cl)cc1`, the growth inhibition was 99.7% (active).

Turning to `CN1CCC(c2ccccc2)(c2ccccc2)OC1`, the growth inhibition is 9.95%.

For the origin of these results see PubChem BioAssay (NCI).
